Lmaj promast: Leishmania major promastigote growth inhibition, primary screen; AID 1063, 2008; 200,000 tested, 9% active; inhibition, % at 10 µM; Leishmania major promastigotes, resazurin fluorescence viability; in the data active = inhibition above about 50%;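 note: promastigotes grown with compound for 44 hours at 28 °C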
ROMK mod: ROMK potassium channel modulators, primary screen, cell-based, thallium flux, MLSMR library; ATP-sensitive inward rectifier potassium channel 1 (Homo sapiens), P48048; Tet-inducible ROMK, thallium flux fluorescence; actives lie on both sides; B-score at 10 µM; 130,000 tested, 2% active; AID 1918, 2009;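 active = signal ratio slope over the read window, or its plate-corrected B-score, at least 3 SD from the plate mean, either direction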;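 note: B-score of the F/F0 ratio slope over 7 to 12 s after thallium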
Insulin prom inh: inhibitors of insulin promoter-driven GFP, primary screen, imaging, TRM-6 cells (human fetal islet line), eGFP reporter, cell count; reporter expression induced with tamoxifen; inhibition, % at 2 µM; 130,000 tested, 0.9% active;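 active = inhibition above the mean plus 3 SD, with well images judged a real hit on visual review, cut at about 60% in these data, passing the limit was not always enough; inconclusive = inhibition over the cutoff but images rejected on review; inactive = inhibition not above the cutoff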
Insulin prom up: insulin promoter activators in MIN6 cells, imaging, high-content screening, mouse beta cells | MIN6 insulin promoter-GFP reporter; hits give high values | AID 1625, 2009 | z-score at 5 µM | 190,000 tested, 0.3% active;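 active = z-score above 3 at 5 µM with at least 500 cells counted in the well; inconclusive = wells under 500 cells, flagged as cytotoxic or low count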
KCC2 mod: KCC2 cotransporter modulators, thallium flux, primary screen, cell-based, HEK293 KCC2, FluoZin-2 fluorescence, MLSMR; 190,000 tested, 2.2% active; KCC2 cells, thallium flux FluoZin-2 fluorescence; B-score of Tl+ flux slope (higher = more flux/activation; lower = inhibition) at 10 µM;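 active = thallium flux slope and its plate-corrected score both differing from the plate sample mean at a set confidence after two filtering rounds, in either direction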;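 note: slope of fluorescence scaled to starting intensity during 10 to 20 s after thallium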
Target sequence (Q9H2X9 whole entry, looked up): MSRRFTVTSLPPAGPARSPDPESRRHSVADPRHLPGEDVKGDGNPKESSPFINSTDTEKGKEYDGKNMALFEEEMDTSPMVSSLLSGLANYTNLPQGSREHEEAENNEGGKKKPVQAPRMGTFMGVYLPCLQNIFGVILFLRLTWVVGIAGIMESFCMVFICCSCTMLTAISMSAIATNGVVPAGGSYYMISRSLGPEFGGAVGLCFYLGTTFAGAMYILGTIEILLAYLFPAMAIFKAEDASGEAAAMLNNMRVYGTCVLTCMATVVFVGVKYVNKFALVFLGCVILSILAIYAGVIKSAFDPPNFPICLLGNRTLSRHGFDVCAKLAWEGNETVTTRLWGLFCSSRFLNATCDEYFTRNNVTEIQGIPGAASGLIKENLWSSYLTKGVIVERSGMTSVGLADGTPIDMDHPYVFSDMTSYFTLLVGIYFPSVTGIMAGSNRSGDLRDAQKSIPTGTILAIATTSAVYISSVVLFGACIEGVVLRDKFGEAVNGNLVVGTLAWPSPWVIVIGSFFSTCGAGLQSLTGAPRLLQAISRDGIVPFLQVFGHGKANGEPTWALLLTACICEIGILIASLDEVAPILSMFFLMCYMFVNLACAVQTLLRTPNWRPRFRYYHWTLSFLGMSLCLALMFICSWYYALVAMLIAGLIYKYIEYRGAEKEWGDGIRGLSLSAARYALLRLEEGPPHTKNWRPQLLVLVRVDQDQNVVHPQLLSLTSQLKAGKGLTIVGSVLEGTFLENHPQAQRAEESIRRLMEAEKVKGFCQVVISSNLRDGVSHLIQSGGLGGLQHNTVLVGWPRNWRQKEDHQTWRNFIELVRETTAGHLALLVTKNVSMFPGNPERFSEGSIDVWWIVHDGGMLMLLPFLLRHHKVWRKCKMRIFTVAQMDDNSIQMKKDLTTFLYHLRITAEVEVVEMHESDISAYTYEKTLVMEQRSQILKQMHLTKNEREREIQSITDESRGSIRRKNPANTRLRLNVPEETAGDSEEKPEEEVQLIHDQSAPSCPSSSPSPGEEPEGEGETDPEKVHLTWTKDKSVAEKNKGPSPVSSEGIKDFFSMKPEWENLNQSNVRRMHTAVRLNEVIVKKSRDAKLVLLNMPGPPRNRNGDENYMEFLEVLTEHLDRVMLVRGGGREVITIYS
WT yeast gro inh: growth inhibition of WT strain, primary screen, mitochondrial fusion inhibitor project, WT and mutant strains, chemical genetic. inhibition, % at 10 µM. mitochondrial fusion phenotypic screen. 190,000 tested, 2.1% active; in the data active = inhibition above about 58%; tested in S. cerevisiae
L major 1uM: Leishmania major promastigote growth inhibition, confirmation, 1 µM repeat of primary hits; L. major promastigote growth, resazurin fluorescence, 48 h; shares compounds with Lmaj promast; AID 1258, 2008; inhibition, % at 1 µM; 1,100 tested, 13% active;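 active = inhibition above about 50% in both repeat tests, limit read from the data; inconclusive = one repeat under the set limit, the other over it; inactive = both repeats under the set limit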
* = called active by the depositor; ? = inconclusive; . = no result given. In the library only some 12% were active in any assay of this set; here they are far more common.

SMILES	Lmaj promast	ROMK mod	Insulin prom inh	Insulin prom up	KCC2 mod	WT yeast gro inh	L major 1uM
Cc1ncc([N+](=O)[O-])n1CCOC(=O)c1cc(Cl)cc(Cl)c1N	60.1*	.	-68.0	-0.02	-1.37	46.7	-5.9
O=C(N/N=C/c1ccccc1OCc1ccccc1Cl)c1cccnc1	90.9*	.	.	0.12	.	-1.9	-11.4
FC(F)(F)c1ccc(N2CCN(c3ncnc4c3nnn4Cc3ccccc3Cl)CC2)cc1	-1.2	-0.045	31.2	-0.64	-0.36	7.0	.
O=S(=O)(c1ccccc1)c1ncc(C(F)(F)F)cc1Cl	72.0*	0.00654	50.0	1.99	0.422	-32.9	39.5
CCOc1ccc(S(=O)(=O)N2CCN(C(=O)c3cccn3C)CC2)cc1	4.3	.	20.0	0.64	0.101	-6.1	.
Cc1ccccc1N1C(S)=C(C#N)C(=O)NC12CCCCC2	51.0*	0.331	2.7	-0.14	-1.28	4.3	-19.8
CC(C)CC(=O)OC1C(N2CCOCC2)c2c(ccc(/C=C/C(=O)N3CCOCC3)c2O)OC1(C)C (stereo not given)	90.0*	0.896	-16.2	-0.32	-1.83	-2.1	-15.6
COc1ccc(C2CC(c3ccccc3OC(C)=O)=NN2C(C)=O)cc1 (stereo not given)	.	.	.	-0.71	-0.422	.	.
CN1CCCCc2c1[nH]c1ccccc1c2=O	98.2*	-0.202	-42.9	-0.1	0.465	-0.8	-2.8
O=C(c1ccccc1Oc1ccc(C(F)(F)F)cc1[N+](=O)[O-])N1CCOCC1	-0.5	.	-34.4	0.74	0.836	0.7	.
O=[N+]([O-])c1ccc(N2CCN(C(=S)NCc3ccc(Cl)cc3)CC2)cc1	67.9*	0.168	.	-3.78	-1.04	36.2	-12.4
Cc1cc(C(C)(C)C)c(O)c(C)c1CC1=NCCN1	-3.5	-1.23	.	-0.03	.	-38.3	.
O=C(COC(=O)c1cc(S(=O)(=O)NCc2ccccc2)ccc1O)NCc1ccccc1	-4.6	0.43	21.7	0.92	-1.64	26.0	.
CCC(C)c1ccc(OCc2ccc(C(=O)OC)o2)cc1 (stereo not given)	.	.	.	-0.26	.	.	.
CCOC(=O)c1ccccc1NC(=O)Cc1sc(-c2cccnc2)nc1-c1ccc(C)cc1	96.9*	.	24.0	-0.18	-0.0274	45.3	-3.8
O=[N+]([O-])c1ccc(N/N=C/c2c[nH]c3ccccc23)cc1	98.4*	.	-222.6	.	0.24	87.2*	-17.9
COc1ccc(-n2nc3c(c2NC(=O)C2CC2)CS(=O)C3)cc1 (stereo not given)	-1.9	.	-205.0	0.75	-0.487	-5.7	.
O=[N+]([O-])c1ccc2c(c1)C(N1CCOCC1)/C(=C/COc1ccc3ccccc3c1Br)O2 (stereo not given)	96.6*	.	20.8	-5.36	.	26.6	-0.6
Cc1ccc(SCCC(=O)N2CCCC2)cc1	3.6	.	?	1.38	.	-9.7	.
CCCCSc1nnc([C@H](CC(C)C)NC(=O)OC(C)(C)C)o1	76.0*	.	.	-0.19	-0.356	5.8	30.4
Cc1csc(/N=C/c2ccc([N+](=O)[O-])cc2)n1	52.3*	-1.76	26.9	-0.02	-0.544	-3.6	-3.4
CC(O)Cn1c(=O)c2c(nc(Br)n2Cc2ccccc2)n(C)c1=O (stereo not given)	-1.9	.	53.9	-0.27	-0.336	-21.7	.
Cc1ccc(NNC(=O)C(O)(c2cccc(C(F)(F)F)c2)c2cccc(C(F)(F)F)c2)cc1	70.4*	-2.17	28.6	1.29	-0.811	82.7*	-9.0
Cc1ccc(S(=O)(=O)N2CCOCC2)cc1NC(=O)CSc1ccccn1	-3.3	-0.177	.	0.18	0.0385	-15.6	.
Cc1nc2ccccc2n1C(=O)c1cc(-c2ccc(Br)cc2)nc2ccccc12	-4.0	-0.335	20.0	.	-0.0325	25.0	.
COc1cc2c(cc1OC)CN(CC(=O)Nc1ccc(S(=O)(=O)N(C)C)cc1)CC2	4.6	0.492	.	-0.68	-0.485	-18.5	.
CC(=O)Nc1ccc(NC2=Nc3ccccc3N3C2=Nc2c(c(C)nn2-c2ccccc2)C3c2ccccc2)cc1 (stereo not given)	56.4*	.	63.9	-0.56	0.161	-1.4	4.7

Assay outcomes deposited in PubChem by several laboratories.
